Bioassay records: PubChem BioAssay, several laboratories
CYP2C9 activ: human CYP2C9 activators, primary screen, biochemical, luminescence | activation factor at 5 µM | AID 1024, 2008 | recombinant CYP2C9, luciferin-H conversion; stronger effect = higher value; factor 1 = untreated enzyme, 0 = blocked | actives 1.4% (n = 96,000);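 active means activation factor of 2 or more for CYP2C9 at a 5 µM dose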
CYP2C19 inhib: blockers of cytochrome P450 2C19 activity – biochemical, luminescence, ADME assay, primary screen; P33261; CYP2C19 Supersomes, luciferin-H EGE luminescence, 30 min; inhibition, % at 5 µM; actives 21% (n = 96,000);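 active means CYP2C19 inhibition above a set limit at 5 µM in the primary screen, cut at about 50% in these data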
Target sequence (P33261 whole entry, looked up): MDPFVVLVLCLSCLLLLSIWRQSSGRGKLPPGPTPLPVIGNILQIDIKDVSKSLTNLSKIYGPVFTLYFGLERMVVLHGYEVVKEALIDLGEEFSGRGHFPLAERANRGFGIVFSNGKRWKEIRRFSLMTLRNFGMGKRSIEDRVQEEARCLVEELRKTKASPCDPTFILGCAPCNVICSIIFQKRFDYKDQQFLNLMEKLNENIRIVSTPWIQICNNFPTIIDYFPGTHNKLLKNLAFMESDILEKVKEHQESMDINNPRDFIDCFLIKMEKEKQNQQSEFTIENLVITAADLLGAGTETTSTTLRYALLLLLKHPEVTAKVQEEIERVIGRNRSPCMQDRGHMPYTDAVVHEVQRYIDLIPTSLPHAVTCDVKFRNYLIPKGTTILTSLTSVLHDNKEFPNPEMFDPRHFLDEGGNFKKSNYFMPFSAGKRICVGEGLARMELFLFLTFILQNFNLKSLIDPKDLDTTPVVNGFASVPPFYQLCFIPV
MRP1 act: H69AR viability gain despite doxorubicin, primary screen, MRP-1 activator project, H69AR cells, CellTiter-Glo; viability rescue; viability increase, % at 10 µM; actives 0.61% (n = 140,000); AID 799, 2007;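 active means viability gain under doxorubicin at or above a set limit, the compound median plus 3 SD, cut at about 4.7% in these data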;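 further: MRP-1 overexpressing cells given doxorubicin 25 µM after compound pretreatment; 18-22 h compound pretreatment then 72 h with doxorubicin before readout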
MRP resist rev: reversal of MRP1-mediated doxorubicin resistance, primary screen, H69AR cells, doxorubicin co-treatment; H69AR cells + 2 uM doxorubicin, CellTiter-Glo, 72 h; AID 602, 2007; differential viability (reversal), % at 10 µM; actives 0.04% (n = 85,000);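 active means viability drop by adding the cancer drug above about 55%, with treated viability meeting a 40% cutoff, limit read from the data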;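 further: larger differential means the compound sensitizes cells more to doxorubicin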
CYP2C19 act: human CYP2C19 activators, primary screen, biochemical, luminescence. 96,000 tested, under 10 active. activation factor at 5 µM. Cytochrome P450 2C19 (Homo sapiens), P33261. recombinant CYP2C19, luciferin-H EGE luminescence; stronger effect = higher value; 0 = fully inhibited enzyme, 1 = untreated enzyme;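 active means activation factor of at least 2 at 5 µM in the primary screen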
CYP2C9 inhib: blockers of cytochrome P450 2C9 activity – biochemical, luminescence, ADME assay, primary screen | P11712 | CYP2C9 Supersomes, luciferin-H conversion | actives 20% (n = 96,000) | inhibition, % at 5 µM | AID 777, 2007;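 active means blocking of liver enzyme CYP2C9 beyond about 50% at 5 µM, limit read from the data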
Numbers stand for hits; n = inactive; x = no result given. A selection: hits, their analogues and other compounds. The true share with any hit is near 21%.

SMILES	CYP2C9 activ	CYP2C19 inhib	MRP1 act	MRP resist rev	CYP2C19 act	CYP2C9 inhib
c1ccc(OCCCCn2cnc3ccccc32)cc1	n	59.9	n	n	n	n
Cc1ccc(NC(=O)CN(c2ccccc2F)S(C)(=O)=O)cc1	n	76	n	n	n	n
Cc1ccccc1-c1nc2cc(Cl)ccc2o1	n	n	n	n	n	n
COc1ccccc1N1CCN(CC(=O)c2c(C)n(C)c3ccccc23)CC1	n	54.5	n	n	n	n
O=C(Nc1ccc(-c2nc3ccccc3o2)cc1)c1ccc(N2C(=O)C3C4C=CC(C4)C3C2=O)cc1 (stereo not given)	n	n	n	n	n	n
Cc1cc(SCC(=O)c2cc(C)n(C)c2C)nc2ccccc12	x	x	n	x	x	x
Nc1nonc1-c1nc2ccccc2n1Cc1ccc(Cl)cc1	n	74.7	n	n	n	53.1
CCC(C)c1ccc(O)c(NC(=O)c2ncn[nH]2)c1 (stereo not given)	n	n	5.3	n	n	n
Cc1c(Br)cc(-c2nnco2)cc1Br	2.9	n	n	n	n	n
Cc1cc(NS(=O)(=O)c2ccc(NC(=O)C(c3ccccc3)c3ccccc3)cc2)no1	n	n	n	n	n	64
CCn1cc(C(=O)Nc2ccc(OC)c(S(=O)(=O)N3CCCCC3)c2)c(=O)c2ccc(C)nc21	x	x	n	x	x	x
O=C(NCCc1c[nH]c2ccccc12)c1ccc(S(=O)(=O)NCc2ccco2)cc1	n	84	n	n	n	84
CCOC(=O)C1C(=O)C(C(C)=O)C(=O)CC1CC(C)SCC (stereo not given)	n	n	n	n	n	n
CS(=O)(=O)N(CC(=O)N1CCC(C(N)=O)CC1)c1ccc(Cl)c(C(F)(F)F)c1	n	n	n	n	n	n
CC1=C(C(=O)OC(C)C)C(c2cccc([N+](=O)[O-])c2)n2c(cc(=O)[nH]c2=S)N1 (stereo not given)	x	x	n	x	x	x
CCCCNC(=O)c1ccc2c(c1)N(CC)C(=O)c1ccccc1S2(=O)=O	n	n	n	n	n	89.7
Cc1cc(C)cc(-n2cc3c(=O)n(C)c(=O)n(C)c3c2)c1	x	x	x	n	x	x
O=CNCC(=O)NCCc1ccc(Cl)cc1	n	n	n	n	n	n
Cc1cc(C(=O)c2cnc(/N=C/N(C)C)s2)cc(C)c1O	2	n	n	x	n	n
c1ccc(SCc2nc(-c3ccccn3)no2)cc1	n	75.9	n	n	n	n
Cc1ccc(C(=O)Oc2ccccc2N2C(=O)C3CCCCC3C2=O)cc1 (stereo not given)	n	n	n	x	n	n
Cc1ccc(C)c(-c2nnc(OCC(=O)Nc3cc(C)on3)c3ccccc23)c1	n	76	n	n	n	95
O=C(CSc1nnc(-c2cccnc2)n1Cc1ccco1)c1ccccc1	n	n	n	n	n	n
COC1CCCCC1NS(=O)(=O)c1ccc(Cl)cc1 (stereo not given)	n	94.4	n	n	n	n
CCC(C(=O)Nc1cc(C)on1)c1ccccc1 (stereo not given)	n	65	n	n	n	54
SMILES	CYP2C9 activ	CYP2C19 inhib	MRP1 act	MRP resist rev	CYP2C19 act	CYP2C9 inhib
CCOC(=O)c1ccc(NC(=O)CCC(CC)C(=O)O)cc1 (stereo not given)	n	n	n	n	n	n
Cc1ccc(NC(=O)CN(C)S(=O)(=O)c2cccc3nsnc23)cc1	n	n	n	n	n	77
O=C(Oc1ccc(OC(=O)c2ccco2)c(S(=O)(=O)c2ccc(Br)cc2)c1)c1ccco1	n	64	n	x	n	72
CCn1c(SCC(=O)N/N=C/C(C)=C\c2ccco2)nnc1-c1ccccc1	x	x	n	x	x	x
CN(CC(=O)N1CCCCCC1)S(=O)(=O)c1cccc2cccnc12	3.3	n	n	n	n	n
Oc1ccc(Nc2nc3ccccc3nc2Nc2ccc(O)cc2)cc1	n	99	n	n	n	99
CCCc1cc(=O)[nH]c(SCc2ccccc2)n1	n	n	n	n	n	61.6
O=C1C2CC=C(Cl)CC2C(=O)N1CCCCCCN1C(=O)C2CC=C(Cl)CC2C1=O (stereo not given)	n	75	n	n	n	82
COc1cccc(C(=O)N(Cc2cc3cc(C)ccc3[nH]c2=O)CC2CCCO2)c1 (stereo not given)	n	n	n	n	n	n
CCc1nnc(NC(=O)C(NS(=O)(=O)c2ccc3c(c2)OCCO3)C(C)C)s1 (stereo not given)	n	95	n	n	n	90
CCOC(=O)C(NCCc1ccccc1)(NC(=O)CC)C(F)(F)F (stereo not given)	x	x	n	x	x	x
CCOC(=O)c1ccc(N2C(=O)C=CC2=O)cc1	n	n	n	n	n	n
Cn1c(=O)c2c(nc(NCc3ccco3)n2C/C=C/c2ccccc2)n(C)c1=O	n	73.6	n	n	n	n
COC(C(=O)NC1CCCCCCC1)c1ccccc1 (stereo not given)	x	x	n	x	x	x
COc1ccccc1NC(=O)COc1cc(C)nc(C(C)C)n1	n	n	n	x	n	n
CCN(CC)C(=O)CSc1nc2ccc(NC(=O)CSc3nccn3C)cc2s1	x	x	n	n	x	x
O=C(NCCc1csc(-c2cccnc2)n1)c1cccc2ccccc12	n	79	n	n	n	86
COc1ccc(S(=O)(=O)n2nc(C)cc2C)c(C)c1C	2.4	n	n	n	n	n
COc1ccc(CCNc2ncnc3c2oc2ccccc23)cc1OC	n	56.9	n	n	n	n
CCOc1ccc(NC(=O)c2ccccc2NC(=O)CN(C)CC(=O)Nc2ccc(C)cc2)cc1	n	94	n	n	n	97
CN(C)c1ccc(C2CC(=O)NC3=C2C(=O)CC(C)(C)C3)cc1 (stereo not given)	n	61	n	n	n	n
CCN(c1ccc(OCC(=O)OCC(=O)Nc2ccc(F)c(F)c2F)cc1)S(=O)(=O)c1ccccc1	x	x	n	x	x	x
FC(F)(F)c1cnc(Oc2ccc(-c3nnco3)cc2)c(Cl)c1	n	n	n	n	n	n
O=C1OCCC1Sc1nc2ccccc2n1-c1ccccc1 (stereo not given)	n	69.2	n	n	n	66.5
O=C(Oc1cc(Cl)ccc1Cl)c1ccc(N2CCOCC2)c([N+](=O)[O-])c1	x	x	n	x	x	x
Cn1c(C(=O)OC(C(=O)NC2CCCCC2)c2ccncc2)cc2sccc21 (stereo not given)	n	98.1	n	n	n	90.6
O=C(CSc1ccc2c(c1)OCCO2)NC(=O)NC1CCCC1	n	94	n	n	n	72
